Screens from PubChem.
Compounds with a hit are over-represented: about 5.3% of the library has one in this group of screens.
M18AAP inhibitor – PfM18AAP enzyme inhibition; recombinant PfM18AAP, H-Glu-NHMec fluorogenic cleavage; inhibition, % at 7.35 µM; actives 1.2% (n = 290,000); AID 1822;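 active means inhibition above the campaign mean inhibition over all tested compounds plus 3 SD, cut at about 28% in these data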
ALR inh – inhibitors of human sulfhydryl oxidase ALR; purified ALR, DTT oxidation, H2O2 HRP-luminol luminescence; inhibition, % (test concentration not listed); actives 3.8% (n = 290,000); AID 485317;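 active means mean replicate inhibition above about 79%, with every replicate also reaching it, limit read from the data; inconclusive means only one of the two criteria met; inactive means mean below limit and not every replicate reaching it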
Target sequence (P55789 whole entry, looked up): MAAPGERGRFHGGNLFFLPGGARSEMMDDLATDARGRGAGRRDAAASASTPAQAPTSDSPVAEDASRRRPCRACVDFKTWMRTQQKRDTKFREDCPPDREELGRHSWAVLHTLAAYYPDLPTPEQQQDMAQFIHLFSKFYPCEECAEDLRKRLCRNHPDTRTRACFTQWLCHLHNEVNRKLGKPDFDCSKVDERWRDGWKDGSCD
HIF activator – HIF pathway transcriptional activation; U2OS HRE-luciferase reporter, luminescence; normalized: DMSO 0%, desferrioxamine 100%; activation, % at 7.5 µM (by protocol); actives 0.32% (n = 300,000);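 active means mean activation of at least 10% of the iron chelator positive control signal, with at least half of replicates also reaching 10%; inconclusive means mean and replicate majority disagree about reaching 10%; inactive means mean and most replicates under 10%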
SUMO Mot1 rescue – inhibitors of SUMOylation pathway: yeast Mot1-301 growth rescue; growth rescue, % at 18.8 µM; S. cerevisiae Mot1-301 growth rescue, ATP luminescence, 38.5C; percent above DMSO median, 100 means doubled; actives 1% (n = 320,000);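 active means every valid replicate shows activation above 250% relative to neutral control wells; inactive means the rest, any valid replicate at or below 250%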
Large screens that a line does not name were inactive.

Cc1[nH]c2ccc(-c3n[nH]c(=S)n3C)cc2c1C	ALR inh 98.0
CCN1C(=O)CSC1=Nc1cccc(C(=O)O)c1	none
CCC(=O)c1ccc(OCC(=O)OCC(=O)c2cc(C)n(C)c2C)cc1	none
CCn1c(=O)n(CC)c2cc(S(N)(=O)=O)ccc21	none
COC(=O)c1ccc(C(=O)OCCCc2nc3ccc(N)cc3[nH]2)cc1	ALR inh 89.6
CC(OC(=O)/C=C/c1ccc2ccccc2n1)C(=O)N(C)c1ccccc1 (configuration not stated)	none (no result: M18AAP inhibitor, HIF activator)
O=C(NNc1c(Cl)cc(Cl)cc1Cl)c1cccc([N+](=O)[O-])c1	ALR inh 92.7
c1ccc(-c2noc(CSc3nc4ccccc4o3)n2)cc1	ALR inh 86.3
CC(=O)c1[nH]c(C)c(C(=O)N2CCCC(Nc3cccc(F)c3)C2)c1C (configuration not stated)	ALR inh 75
CC(c1ccco1)N(C(=O)c1ccccc1NS(=O)(=O)c1cccc([N+](=O)[O-])c1)c1ccccn1 (configuration not stated)	none
COc1ccc2nc(C)cc(SCC(=O)NNC(=O)COc3ccccc3)c2c1	none
Cc1cc(=O)[nH]c(N/N=C/c2ccccc2C(F)(F)F)n1	none
O=C(O)c1ccc(OCCCCCCOC2CCCCO2)cc1 (configuration not stated)	none
CCn1c(CC(=O)Nc2ccc(F)cc2)nnc1SCC(=O)Nc1nnc(C)s1	none
O=S(=O)(c1ccc(Cl)nc1)N1CCC(Cc2ccccc2)CC1	ALR inh 99 (no result: M18AAP inhibitor, HIF activator)
COc1ccc(CN(C)C(=O)c2ccc3c(=O)n4c(nc3c2)CCC4)cc1	none
COc1ccccc1NC(=O)O/N=C(\N)c1ccccc1	none
COCCn1c(=O)c2c(nc3n2CC(C)CN3CCc2ccccc2)n(C)c1=O (configuration not stated)	none
CCCCn1c(N)c(N(CC)C(=O)c2ccc([N+](=O)[O-])c(C)c2)c(=O)[nH]c1=O	none
COC(=O)CC1=NN(c2nc3ccccc3s2)C(=O)/C1=C/N(C)C	ALR inh 96
Cc1cc(-c2n[nH]c(=S)n2/N=C/c2ccccc2[N+](=O)[O-])n[nH]1	ALR inh 95
O=C(O)/C(=C/c1ccco1)NC(=O)c1ccccc1	none
CNc1ccccc1C(C)(C)c1cn(-c2ccc([N+](=O)[O-])cc2)nn1	none
CS(=O)(=O)Nc1nc2n(n1)C(c1ccccc1)CC(c1ccccc1)N2 (configuration not stated)	none
O=c1c(-c2n[nH]c(=S)n2-c2ccccc2)cccn1Cc1cccc(Cl)c1	ALR inh 93
CCOC(=O)c1c(NC(=O)/C=C/C(=O)O)sc(C)c1-c1ccc(C)c(C)c1	ALR inh 98
COC(=O)c1cc(NCc2cccs2)ccc1N1CCOCC1	ALR inh 100
CC1CCN(C(=O)COC(=O)/C=C/c2ccco2)CC1	none (no result: M18AAP inhibitor, HIF activator)
S=c1[nH]nc(Cc2ccccc2)n1-c1ccccc1	ALR inh 87
O=C(NCCN1CCN(c2ccccc2)CC1)c1cccc(Cl)c1	ALR inh 98
CCOC(=O)[C@@H]1[C@H]2COc3cc(OC)ccc3[C@H]2N2C(=O)N(c3ccc(OC)cc3)C(=O)[C@]12C	none (no result: M18AAP inhibitor, HIF activator)
COc1cc(C(=O)N/N=C/c2cccc(Oc3ccccc3)c2)ccc1O	ALR inh 85
CC(Sc1nnc(COc2ccc([N+](=O)[O-])cc2)n1C)C(=O)O (configuration not stated)	HIF activator 93.2
COc1ccc(CNc2ccc3c(c2)ncn3-c2ccccc2OC)cc1	none
CCN(CC(=O)NCc1cccs1)C(=O)c1ccc(-c2ccc(F)cc2)o1	none (no result: M18AAP inhibitor, HIF activator)
CC1CCCCC1NC(=O)Cn1ncc2ccccc21 (configuration not stated)	ALR inh 97.5 (no result: HIF activator)
COc1ccc(CCNC(=O)C2CCN(C(=O)c3ccc(Br)cc3)CC2)cc1OC	none
O=S(=O)(CCN1CCN(c2ccccn2)CC1)c1ccc(F)cc1	none
OC(COc1ccccc1)CN1CCCCCC1 (configuration not stated)	none
COc1ccccc1C(=O)NCCN1CCN(c2ccccc2)CC1	ALR inh 97
COc1cccc(-c2noc(CCCC(=O)N3CCOCC3)n2)c1	none (no result: ALR inh)
CC(C)CCN(C(=O)Nc1ccc(Cl)cc1)C1CCN(C(C)C)CC1	none
CC(=O)c1c(CC(=O)O)[nH]n(-c2nc3ccccc3s2)c1=O	ALR inh 97
CCC1CCCCN1C(=O)c1cc(S(=O)(=O)N2CCOCC2)ccc1C (configuration not stated)	none (no result: M18AAP inhibitor, HIF activator)
Cc1cccc(C(=O)N/N=C2/SCC(=O)N2Cc2ccccc2)c1	none
CCn1c(SCC(=O)Nc2ccc(NC(C)=O)cc2)nnc1C1CC1	none
CCN(C(=O)COC(=O)CCc1ccccc1OC)c1c(N)n(Cc2ccccc2)c(=O)[nH]c1=O	none (no result: M18AAP inhibitor)
COC(=O)Cc1[nH]n(-c2nc3ccccc3s2)c(=O)c1C(C)=O	ALR inh 98
COc1ccc(CNC(=O)CCCn2nc(C)c3c(C)n(-c4ccccc4)nc3c2=O)cc1	none
CN(C(=S)NC(=O)c1ccccc1Br)C1CCCCC1	ALR inh 99
O=C(Nc1ccccc1)c1sc(Cl)nc1-c1ccccc1	ALR inh 94
c1ccc(Nc2cccc(Nc3ccccc3)n2)cc1	ALR inh 99
O=C(CSc1nc2[nH]ncc2c(=O)[nH]1)NCCc1ccccc1	none
COc1ccc(NC(=O)COC(=O)C2CC2)c(OC)c1	none (no result: M18AAP inhibitor, HIF activator)
CC(=O)Nc1ccc(NC(=O)CSc2n[nH]c(-c3cccs3)n2)cc1	none (no result: M18AAP inhibitor)
CCN1CCN(C(=O)Nc2ccc(Cc3ccc(NC(=O)N4CCN(CC)CC4)cc3)cc2)CC1	ALR inh 99
Cc1cc(-c2n[nH]c(=S)n2/N=C/c2ccc(C)s2)n[nH]1	none
COc1cc(CNc2ncc(-c3ccc(Br)cc3)n2C)cc(OC)c1O	ALR inh 86
S=c1[nH]nc(COc2ccccc2)n1/N=C/C=C/c1ccco1	ALR inh 97
COc1ccc(C(=O)c2ccc(N3CCOCC3)c([N+](=O)[O-])c2)cc1	none
CC(C)Cn1c(Cc2ccccc2)n[nH]c1=S	ALR inh 92
OC(CN1CCCCCC1)CN(c1ccccc1)c1ccccc1 (configuration not stated)	ALR inh 99.0
N#C/C(=C/c1ccc(C(=O)O)cc1)C(=O)Nc1ccccc1	none
CCCCOc1ccccc1C(=O)NNC(=S)NC(=O)c1ccccc1[N+](=O)[O-]	ALR inh 84.1
CSCC(C)N1CCC(CCC(=O)NC2CC2)CC1 (configuration not stated)	none
C(=N\Nc1nc2ccccc2[nH]1)/c1ccccc1	none (no result: ALR inh)
O=C(Nc1ccc(SC(F)F)cc1)c1ccccc1F	ALR inh 98.5
COC(=O)[C@H](CC(C)C)NC(=O)N1CCN(c2cccc(C(F)(F)F)c2)CC1	none
CCn1c(SCC(=O)Nc2ccc(N(C)C)cc2)nnc1C1CC1	ALR inh 99
O=C(CN1CCCCC1)Nc1ccc(N2CCCCCC2)cc1	ALR inh 99
O=c1oc2ccccc2cc1-c1csc(NN=C2CCCCC2)n1	ALR inh 86.8
COc1cc(/C=C2\CCCc3c2nc2ccccc2c3C(=O)O)cc(Br)c1O	ALR inh 97
O=C(NNc1c2ccccc2nc2ccccc12)c1ccc(O)cc1	ALR inh 98.8
C=CCn1c(SCC(=O)c2ccc(OC)cc2)nnc1-c1ccc2c(c1)OCO2	ALR inh 98
O=C(Cc1ccccc1)N/N=C/c1cc(Br)cc(Cl)c1O	SUMO Mot1 rescue 358
